# Screening results (PubChem BioAssay)
# Sampled rows, rich in hits. Any-hit rate of the full collection: about 19%.
# DT40 TDP1 CPT – DT40-hTDP1 cell growth loss with CPT | 12% of 420,000 active | Potency, µM (doses to about 46.2 µM), inactives show at the highest dose activity change, negative = growth inhibition, usual class: inhibitors | chicken DT40 Tdp1-/-;hTDP1 cells + 20 nM CPT, ATP luminescence, 48 h; further: potency means the concentration at half of the fitted maximal effect; nearly all actives have a fitted effect of over 55% in size
#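 Cell growth measured by CellTiter-Glo luminescence after a minimum 48 h, 37 C compound exposure with 20 nM CPT in Tdp1-knockout DT40 cells stably expressing hTDP1, seeded 400/well; qHTS titration format.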
# IL1B secr inh – blocks inflammasome-driven IL-1 beta release. THP-1 LPS/ATP IL-1B secretion, AlphaLISA, 16 h; hits give low values. activity change, % at 57.5 µM. 4.7% of 360,000 active. AID 743279; in the data active means activity change below about -50%; inconclusive means mostly about -30% to -49%
#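 THP-1 cells pretreated 1 hr with compounds (up to 57.5 uM final), then stimulated with LPS (250 ng/mL final) plus ATP (1.25 mM final); secreted IL-1B measured by AlphaLISA after 16 hr, decreased signal indicating inhibition.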
# TDP1 cell noCPT – qHTS for Inhibitors of human tyrosyl-DNA phosphodiesterase 1 (TDP1): qHTS in cells in absence of CPT. 15% of 420,000 active. DT40 Tdp1-/- hTDP1 cells, no CPT, ATP luminescence, 48 h. Potency, µM (doses to about 46.2 µM), inactives show at the top dose activity change, negative = growth inhibition, most hits filed as inhibitors; further: potency means the concentration at half of the fitted maximal effect; nearly all actives have a fitted effect of over 55% in size
#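 Readout: luminescence from CellTiter-Glo after 30 min in the dark at RT. Cells: DT40 Tdp1-/- with stable hTDP1, 400/well. Exposure: compounds alone, ≥48 hr, 37 °C.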
# HT1080-NT tox – kills 2HG-producing HT-1080-NT fibrosarcoma cells; Potency, µM (highest dose often 46.1 µM), for the others: at the highest dose activity, negative = less viability, actives largely listed as cytotoxic; 1.6% of 360,000 active; HT-1080-NT fibrosarcoma viability, CellTiter-Glo ATP luminescence, 48 h;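 further: NT is the 2HG producing partner of a matched IDH1 knockdown line; potency means the concentration at half of the fitted maximal effect; 0% = DMSO-treated cells and -100% = media-only wells without cells; nearly all actives have a fitted effect of over 55% in size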
#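 Viability of the 2HG-overproducing fibrosarcoma line after 48 hours of compound exposure at 37 degrees C was determined by luminescence with CellTiter-Glo, and concentration-effect curves were then fitted and categorized.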
# ELG1 DNA repair – inhibitors of ELG1-dependent DNA repair in HEK293T cells; HEK293T ELG1-luciferase reporter, luminescence, 16 h; DNA damage induced by 5-fluorouridine; Potency, µM (titrated, usually from 46.1 µM), for inactives: top-dose activity change, negative = inhibition, most hits filed as inhibitors; 2.3% of 330,000 active; further: potency means the concentration at half of the fitted maximal effect; nearly all actives have a fitted effect of over 55% in size
#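 DMSO vehicle served as the neutral condition. Each well held 2,000 cells given 5-fluorouridine plus compound; after 16 hr at 37 °C/5% CO2, ONE-Glo was added and luciferase measured 30 min later.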
# HT1080 IDH1KD tx – HT-1080 IDH1 knockdown cell toxicity (counter line) | HT-1080 IDH1 knockdown viability, ATP luminescence, 48 h | Potency, µM (top dose mostly 46.1 µM), for inactives: top-dose activity, negative = toxicity, actives largely listed as cytotoxic | 2% of 360,000 active;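 further: potency means the concentration at half of the fitted maximal effect; 0% = DMSO wells and -100% = cell-free medium wells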
#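 CellTiter-Glo luminescence after 48 h compound exposure at 37 degrees C of IDH1-knockdown HT-1080 cells in 5% FBS RPMI. %Activity scaled between DMSO wells and cell-free media wells, with curves fitted and assigned curve classes.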
# * = called active by the depositor; i = inactive; ? = inconclusive; · = not tested or not shown; [ ] = remark or other dose. Unless noted, the call rests on the fitted dose curve; in most records, active means well fitted curve in the direction sought with a large enough effect; inconclusive means small, poorly fitted or top-dose-only effect, or another doubt; inactive means no such curve, though single readings can be large; an effect the other way counts as inactive or inconclusive. Unless noted, on the % scale 0 is the no-effect control and ±100 the full control effect.
SMILES,DT40 TDP1 CPT,IL1B secr inh,TDP1 cell noCPT,HT1080-NT tox,ELG1 DNA repair,HT1080 IDH1KD tx
c1cc(-c2sc(-c3ccncc3)c(-c3ccncc3)c2-c2ccncc2)ccn1,?,·,10µM*,-22%,18µM*,-29%
CCOC(=O)CC1(CCc2ccccc2)Oc2ccccc2O1,4%,23,-28%,18%,·,25%
COc1cc(OC)cc(C(=O)N[C@H](C(=O)Nc2nc(-c3cc(OC)ccc3OC)cs2)C(C)C)c1,-3%,·,?,-7%,21µM*,-13%
Cc1cn(CC(=O)NCC2CCCO2)c(=O)[nH]c1=O (stereo unspecified),-22%,1,0%,1%,·,-2%
CCCCCc1c(-c2ccccc2)ncn1CCc1ccccc1OC,23µM*,0,15µM*,?,·,?
COc1cc(/C=N/NC(=O)c2ccc3nc[nH]c3c2)cc(OC)c1OC(C)=O,?,-10,-15%,6%,·,6%
CCC1CSC(Nc2ccc(C(=O)/C=C/c3ccc(Oc4ccccc4)cc3)cc2)=N1 (stereo unspecified),23µM*,?,16µM*,0%,-10%,-15%
CCc1ccccc1Oc1nc(NCCOC)nc2cc(-c3ccccc3)sc12,?,-25,?,-3%,·,4%
CN(C)c1ncc2nc(-c3cccc(C#N)c3)c(=O)n(C[C@H]3CCCO3)c2n1,-6%,·,0%,·,·,·
O=C(Nc1ccc(F)cc1)C1CCCN(S(=O)(=O)c2cccc3cccnc23)C1 (stereo unspecified),?,-18,?,-7%,?,-11%
Cc1ccc(C(=O)NCC(=O)N2CCCCCCC2)cc1C,-2%,-22,6%,9%[9.24 µM],?,1%
Cc1nc(C(=O)Nc2ccccc2Cl)cc2c1[nH]c1ccccc12,?,-2,6.5µM*,-19%,20%,-18%
Cc1cnn(-c2cc(N/N=C/c3ccc(F)cc3)ncn2)c1,-22%,-23,-25%,1%,-3%,1%
O=S(=O)(c1ccccc1Br)N(Cc1ccccc1)CC(O)COCc1ccccc1 (stereo unspecified),23µM*,-61*,?,?,?,?
CC(=O)c1c(C)[nH]c(C(=O)Nc2cccc(S(=O)(=O)N(C)C)c2)c1C,?,-17,?,0%,?,-4%
COc1cc(NC(N)=S)c(OC)cc1Cl,-3%,37,-25%,1%,4%,1%
O=C(CN1CCSC1=NCc1ccccc1)c1ccccc1,-7%,-15,?,-6%,0%,1%
CCN(Cc1ccccc1)C(=O)c1cccc(S(=O)(=O)N2CCN(Cc3ccccc3)CC2)c1,16µM*,-9,26µM*,-1%,-7%,-19%
O=C1C2C(c3ccccc3)(C(=O)N1c1ccc(Cl)cc1)C2(c1ccccc1)c1ccccc1 (stereo unspecified),?,-4,?,30%,6.5µM*,5%
CC1(C(=O)NCc2cccc3ccccc23)CCN1Cc1ccc2ccccc2c1 (stereo unspecified),18µM*,-5,18µM*,?,·,?
O=C(CC[C@H]1O[C@@H](n2ccc(=O)[nH]c2=O)[C@H](O)[C@@H]1O)NCC1CCCO1 (stereo partly specified),-6%,11,-2%,13%,·,19%
OC(CNC1CCCCC1)COCCOc1ccc(Br)cc1 (stereo unspecified),13µM*,i,23µM*,?,-1%,?
C/C(=N\NC(=O)c1cc(-c2cccs2)nc2ccccc12)c1ccccn1,0.65µM*,190,0.73µM*,?,-17%,?
C/C(=N/NC(N)=S)c1ccc(Br)s1,8.2µM*,-6,4.6µM*,?,-2%,?
COc1ccc(C(=O)NCCc2cc3ccc(C)c(C)c3[nH]c2=O)cc1OC,?,1,?,-1%,?,4%
SMILES,DT40 TDP1 CPT,IL1B secr inh,TDP1 cell noCPT,HT1080-NT tox,ELG1 DNA repair,HT1080 IDH1KD tx
O=C(Cn1c(=O)c2cccn2c2ccc(F)cc21)NCCCN1CCN(c2ccccc2F)CC1,?,-11,?,?,2%,?
Cc1ccc(NC(=O)CN(C)CC(=O)Nc2sc3c(c2C(N)=O)CCC3)cc1,?,-28,?,-21%,?,-16%
CN(CC(=O)Nc1ccc(Cl)c(C(F)(F)F)c1)C(=O)c1ccc(N2CCOCC2)c([N+](=O)[O-])c1,23µM*,?,26µM*,23µM*,?,?
CCOc1ccc(Cc2nc(N)nc(N)n2)cc1,6%,4,8%,1%,10%,1%
Cn1ccc2c(OCC(=O)NCc3ccccc3Cl)cccc2c1=O,?,·,18µM*,·,·,·
CCOc1ccccc1CNC(=O)CCn1c(=O)c2cccn2c2ccc(F)cc21,?,·,16µM*,·,·,·
CCOC(=O)c1c(NC(=O)C2C3C=CC(C3)C2(C)C(=O)O)sc2c1CCCC2 (stereo unspecified),13µM*,16,18µM*,-15%,-14%,2%
Fc1ccc(-n2nnnc2-c2cnc(-c3cccs3)nc2C(F)(F)F)cc1,6.5µM*,-80*,4.6µM*,-11%,21µM*,?
Cc1ccc(N(C)C(=O)CN(C)S(=O)(=O)c2ccc3c(c2)n(C)c(=O)c(=O)n3C)cc1,17%,-2,10%,5%,21%,2%
COc1ccc(C(=O)CCC(=O)O)c2ccccc12,1%,·,-10%,·,·,·
O=S(=O)(c1ccc(N2CCN(Cc3ccccc3)CC2)nc1)N1CCCC1,16µM*,4,?,-11%,?,-4%
Cc1ccccc1NS(=O)(=O)c1ccc2[nH]c(=O)[nH]c2c1,5%,6,28%,-2%,3%,15%
COc1cc(C(C)n2nnc3ccccc32)ccc1O (stereo unspecified),-16%,8,-9%,0%,·,0%
Cc1cc(C)c(C(=O)N2CCCC(N3CCN(c4ccc(F)cc4)CC3)C2)o1 (stereo unspecified),?,-6,16µM*,-17%,-29%,-28%
CC(C)c1ccc(S(=O)(=O)N2CCN(CC(O)CN3CCOCC3)CC2)cc1 (stereo unspecified),-23%,0,-1%,6%[9.24 µM],14%,3%
